# Results as given in PubChem BioAssay (NCATS).
# Results filed as inconclusive are left out. Where a call stands in place of a potency, no number is given. Unmarked numbers belong to inactive results. Active and inactive are the calls of the source. Calls follow the shape of the dose curve; as a rule, active = well fitted curve in the direction sought with a large enough effect; inconclusive = small, poorly fitted or top-dose-only effect, or another doubt; inactive = no such curve, though single readings can be large; an effect the other way counts as inactive or inconclusive.
# Experiments:
# [1] = Primary qHTS for inhibitors of nuclear receptor binding SET domain protein 2 (NSD2) in an isogenic RCH-ACV NSD2 p.E1099K mutant (9B) (AID 1645876); settings: RCH-ACV NSD2 E1099K (9B) viability, CellTiter-Glo, 72 h; series mostly up to 44.9 µM
# [2] = Primary qHTS for inhibitors of nuclear receptor binding SET domain protein 2 (NSD2) in an RCH-ACV wild type WT cells (2C) (AID 1645877); settings: RCH-ACV (leukaemia line) NSD2 WT (2C) viability, CellTiter-Glo, 72 h; series mostly up to 44.9 µM
# Also: nearly all actives have a fitted effect of over 70% in size.
smiles,measurement,setting,value
C[C@@H]1CC[C@]2(C(=O)O[C@@H]3O[C@H](CO)[C@@H](O)[C@H](O)[C@H]3O)CC[C@]3(C)C(=CCC4[C@@]5(C)C[C@@H](O)[C@H](O)C(C)(C)C5CC[C@]43C)C2[C@]1(C)O (some centres undefined),Potency,[1],inactive
same,Potency,[2],inactive
C/C(=C\CCC(C(=O)O)C1CCC2(C)C3=C(CCC12C)C1(C)CCC(=O)C(C)(C)C1CC3)C(=O)O (centres undefined),Potency,[1],inactive
CC1(C)CC[C@]2(C(=O)O)CC[C@]3(C)C(=CCC4[C@@]5(C)CC[C@H](O[C@@H]6O[C@H](C(=O)O)[C@@H](O)[C@H](O)[C@H]6O)C(C)(CO)C5CC[C@]43C)C2C1 (some centres undefined),Potency,[1],inactive
same,Potency,[2],inactive
COC1=Cc2c(nc3n(c2=O)C(C)C(=O)NC3(O)C(C)C)OC=C1 (centres undefined),Potency,[1],inactive
same,Potency,[2],inactive
CC1CCCC2OC2C(=O)c2c(O)cc(O)cc2CC(=O)O1 (centres undefined),Potency,[1],inactive
C[C@@H]1O[C@@H](O[C@H]2[C@H](OC(=O)C34CCC5(C)C(=CCC6C7(C)CC(O)C(O[C@@H]8O[C@H](C(=O)O)[C@@H](O)[C@H](O)[C@H]8O)C(C)(C(=O)O)C7CCC65C)C3CC(C)(C)CC4O)O[C@H](C)[C@@H](O)[C@@H]2O)[C@H](O)[C@@H](O[C@@H]2OC[C@](O)(CO)[C@H]2O[C@@H]2O[C@H](CO)[C@@H](O)[C@H](O)[C@H]2O)[C@H]1O (some centres undefined),"activity change, negative = viability loss",[1],-24% [at 9.23 µM]
CC(=O)O[C@H]1CC[C@@]2(CI)C(=CC[C@@H]3[C@@H]2CC[C@]2(C)[C@@H]([C@H](C)CCCC(C)C)CC[C@@H]32)C1,"activity change, negative = viability loss",[1],-4.5% [at 9.23 µM]
same,"activity change, negative = cell killing",[2],-14% [at 9.23 µM]
CC(=O)O[C@@H]1[C@@H](OC(=O)/C=C/c2ccccc2)[C@H](C)O[C@@H](O[C@H]2[C@@H]3C=CO[C@@H](O[C@@H]4O[C@H](CO)[C@@H](O)[C@H](O)[C@H]4O)[C@@H]3[C@@]3(CO)O[C@@H]23)[C@@H]1OC(C)=O,Potency,[1],inactive
same,Potency,[2],inactive
C=C1CCC(OC(C)=O)C2(C)CC3(O)OC(=O)C(C)=C3CC12 (centres undefined),Potency,[1],inactive
same,Potency,[2],inactive
C=C(C)[C@@H]1CC[C@](C)(O)[C@@H](OC(=O)c2ccccc2)C1,Potency,[1],inactive
NC(=O)[C@H]1CCCCc2c1[nH]c1ccc(Cl)cc21,Potency,[1],inactive
same,Potency,[2],inactive
CC1CCC2(C)C(CC(O)C(O)C23CO3)C1(C)CCC1=CC(=O)OC1O (centres undefined),Potency,[1],inactive
C=C1C(=O)O[C@H]2[C@H]1[C@@H](OC(=O)C(C)CO)C[C@@]1(C)[C@H](O)CCC(=O)[C@H]21 (some centres undefined),Potency,[1],inactive
same,Potency,[2],inactive
COC(=O)C1C(CC(C)=O)C=CC(O)C12Oc1cc(C)cc(O)c1C2=O (centres undefined),Potency,[1],inactive
CC(C)[C@H]1CCC(CO)=C[C@@H]1/C=C(\CO)C(=O)O,Potency,[1],inactive
same,Potency,[2],inactive
Clc1ccc2c(c1)C1=NCCN1c1c(-c3noc(C4CC4)n3)ncn1-2,Potency,[1],inactive
CC1(C)O[C@]23C[C@H]1C[C@H](OC(=O)c1ccoc1)[C@]2(C)[C@@H](OC(=O)c1ccoc1)CCC3(C)O (some centres undefined),Potency,[1],inactive
same,Potency,[2],inactive
CC(C)NC[C@H](O)COc1ccc(CCOCC2CC2)cc1,Potency,[1],inactive
same,Potency,[2],inactive
CC1=CC2(O)/C=C/C(C)(O)CC(O)/C=C/C(=O)OC23C(=O)NC(CC(C)C)C3C1C (centres undefined),Potency,[1],inactive
O=C(OCC12OC1C=CC(OC(=O)c1ccccc1)C2O)c1ccccc1 (centres undefined),Potency,[1],inactive
C[C@]12CCC[C@](C)(C(=O)O)C1CCC13C=C(CO)C(CCC12)C3 (some centres undefined),Potency,[1],inactive
same,Potency,[2],inactive
C[C@@H]1O[C@@H](O[C@H]2[C@H](O[C@H]3[C@H](O[C@H]4CC[C@@]5(CO)C(CC[C@]6(C)C5CC=C5C7CC(C)(C)C[C@@H](O)[C@]7(C)CC[C@]56C)C4(C)C)O[C@H](C(=O)O)[C@@H](O)[C@@H]3O)OC[C@@H](O)[C@@H]2O)[C@H](O)[C@H](O)[C@H]1O (some centres undefined),"activity change, negative = viability loss",[1],-1.45% [at 9.23 µM]
same,"activity change, negative = cell killing",[2],-8.5% [at 9.23 µM]
CC/C=C\C[C@H]1C(=O)C=C[C@@H]1CCCCCCCC(=O)O,Potency,[1],inactive
CNC(=O)[C@H]1O[C@@H](n2cnc3c(NCc4ccc(N)c(I)c4)ncnc32)[C@H](O)[C@@H]1O,"activity change, negative = viability loss",[1],-0.539% [at 9.23 µM]
same,"activity change, negative = cell killing",[2],2.39% [at 9.23 µM]
OCc1ccccc1O[C@@H]1O[C@H](CO)[C@@H](O)[C@H](O)[C@H]1O,Potency,[1],inactive
same,Potency,[2],inactive
C=C(C(=O)OC)C1CCC2(C)C(O[C@@H]3O[C@H](CO)[C@@H](O)[C@H](O)[C@H]3O)CC(=O)C(C)C2C1O (some centres undefined),Potency,[1],inactive
same,Potency,[2],inactive
CC(/C=C/C1(O)C2(C)COC1(C)CC(=O)C2)O[C@@H]1O[C@H](CO)[C@@H](O)[C@H](O)[C@H]1O (some centres undefined),Potency,[1],inactive
same,Potency,[2],inactive
COC1=CC(=O)O[C@@H](/C=C/c2ccccc2)[C@@H]1O,Potency,[1],inactive
same,Potency,[2],inactive
NC(=O)c1cccc(-c2cc(O)cc(OC(=O)NC3CCCCC3)c2)c1,Potency,[1],inactive
same,Potency,[2],inactive
Cc1ncc([N+](=O)[O-])n1CC(O)CN1CCOCC1 (centres undefined),Potency,[1],inactive
same,Potency,[2],inactive
CC1=C(C)C(=O)OC(C(C)(O)C2CCC3C4CC=C5CC(OC6OC(COC7OC(CO)C(O)C(O)C7O)C(O)C(O)C6O)CC(O)C5(C)C4CCC32C)C1 (centres undefined),Potency,[1],inactive
same,Potency,[2],inactive
C=C1[C@@H]2[C@H]3OC(=O)C(=C)[C@@H]3CC[C@@](C)(O)[C@@H]2C[C@@H]1O[C@@H]1O[C@H](CO)[C@@H](O)[C@H](O)[C@H]1O,Potency,[1],inactive
same,Potency,[2],inactive
CC(O)(CC(=O)O)CC(=O)O[C@@H]1[C@@H](O)[C@H](OCCc2ccccc2)O[C@H](CO)[C@H]1O (some centres undefined),Potency,[1],inactive
same,Potency,[2],inactive
COc1c(C(CC(C)C)OC(C)=O)ccc(Oc2c(O)cc(C)cc2/C=C/C(C)=O)c1C(=O)O (centres undefined),Potency,[1],inactive
COc1cc(C(C)=O)ccc1O[C@@H]1O[C@H](CO[C@@H]2O[C@@H](C)[C@H](O)[C@@H](O)[C@H]2O)[C@@H](O)[C@H](O)[C@H]1O,Potency,[1],inactive
same,Potency,[2],inactive
CCCC1=CC2=C(CO1)C(=O)C(C)(OC(=O)c1c(C)cc(OC)cc1O)C(O)C2 (centres undefined),Potency,[1],inactive
C[C@@H]1O[C@@H](O[C@H]2[C@H](OC(C#N)c3ccc(O)cc3)O[C@H](CO)[C@@H](O)[C@@H]2O)[C@H](O)[C@H](O)[C@H]1O (some centres undefined),Potency,[1],inactive
same,Potency,[2],inactive
CCNC(=O)[C@@H]1CCCN1C(=O)[C@H](CCCN=C(N)N)NC(=O)[C@H](CC(C)C)NC(=O)[C@@H](C)NC(=O)[C@H](Cc1ccc(O)cc1)NC(=O)[C@H](CO)NC(=O)[C@H](Cc1c[nH]c2ccccc12)NC(=O)[C@H](Cc1cnc[nH]1)NC(=O)[C@@H]1CCC(=O)N1,Potency,[1],inactive
same,Potency,[2],inactive
O=C(/C=C/c1ccc(O)cc1)OC[C@H]1O[C@@H](OC(=O)/C=C/c2ccccc2)[C@H](O)[C@@H](O)[C@@H]1O,Potency,[1],inactive
same,Potency,[2],inactive
C/C=C/C1=CC2=CC(=O)C(C)(O)C(OC(=O)c3c(C)cc(O)cc3O)C2CO1 (centres undefined),Potency,[1],inactive
CC(O)C(O)/C=C/C=C/C(=O)O[C@@H]1C=C2COC(=O)[C@]2(O)[C@@]2(C)CCCC(C)(C)C12 (some centres undefined),Potency,[1],inactive
same,Potency,[2],inactive
C=CC(C)(CC/C=C(\C)CC/C=C(\C)CC(O)/C=C(\C)C(=O)O)O[C@@H]1O[C@H](CO)[C@@H](O)[C@H](O)[C@H]1O[C@@H]1O[C@H](CO)[C@@H](O)[C@H](O)[C@H]1O (some centres undefined),Potency,[1],inactive
same,Potency,[2],inactive
COC1CC(=O)CCC(C)OC(=O)CC1O (centres undefined),Potency,[1],inactive
same,Potency,[2],inactive
CCC/C=C/C(=O)O[C@H]1CC(C)(C)CC2[C@]13[C@H](O)O[C@@]21CCC2[C@@]4(C)CC[C@H](O[C@@H]5O[C@H](C(=O)O)[C@@H](O)[C@H](O[C@@H]6O[C@H](CO)[C@H](O)[C@H](O)[C@H]6O[C@@H]6O[C@@H](C)[C@H](O)[C@@H](O)[C@H]6O[C@@H]6OC[C@](O)(CO)[C@H]6O)[C@H]5O[C@@H]5O[C@H](CO)[C@H](O)[C@H](O)[C@H]5O)C(C)(C)C4CC[C@@]2(C)[C@]1(C)C[C@H]3OC(C)=O (some centres undefined),"activity change, negative = viability loss",[1],-22.9% [at 9.23 µM]
same,"activity change, negative = cell killing",[2],-16.1% [at 9.23 µM]
C[C@@H]1O[C@@H](OC[C@H]2O[C@@H](OCC3CCC4CC3C4(C)C)[C@H](O)[C@@H](O)[C@@H]2O)[C@H](O)[C@H](O)[C@H]1O (some centres undefined),Potency,[1],inactive
same,Potency,[2],inactive
NC(=O)c1ccc(OCC2NC(=O)C3CCCN3C2=O)cc1 (centres undefined),Potency,[1],inactive
same,Potency,[2],inactive
C/C=C1/[C@H](O[C@@H]2O[C@H](CO)[C@@H](O)[C@H](O)[C@H]2O)OC=C(C(=O)OC)[C@H]1CC(=O)O[C@@H]1O[C@H](CO)[C@@H](O)[C@H](O)[C@H]1O,Potency,[1],inactive
same,Potency,[2],inactive
COc1cc(C2c3cc(O)c(OC)cc3CC(CO)C2CO)ccc1O (centres undefined),Potency,[1],inactive
same,Potency,[2],inactive
CC(C)CNC(=O)/C=C/CCCCc1ccc2c(c1)OCO2,Potency,[1],inactive
same,Potency,[2],inactive
CC(C)(O)C1=CCC23COC(C2)C(O)(C(=O)O)CCC13 (centres undefined),Potency,[1],inactive
same,Potency,[2],inactive
C=C1C2=CC(O)C(C)C1(C)CC/C(C)=C/CCC1(C)OC1C2=O (centres undefined),Potency,[1],inactive
same,Potency,[2],inactive
C=C1CC2C3(C)C(O)CC(=O)C(C)(C)C3C(OC(C)=O)C(OC(C)=O)C2(C)C2C(=O)OC(C)(C(=O)OC)C(=O)C12C (centres undefined),Potency,[1],inactive
same,Potency,[2],inactive
CC1(C)CCCC2(C)C(CO)C3CCC2C31 (centres undefined),Potency,[1],inactive
same,Potency,[2],inactive
C/C(=C\CCC(C)(O)c1ccc(C)cc1)C(=O)O (centres undefined),Potency,[1],inactive
same,Potency,[2],inactive
C[C@H]1[C@H](C)CC[C@]2(C(=O)O[C@@H]3O[C@H](CO)[C@@H](O)[C@H](O)[C@H]3O)CC[C@]3(C(=O)O)C(=CCC4[C@@]5(C)CC[C@H](O[C@@H]6O[C@H](CO)[C@@H](O)[C@H](O)[C@H]6O)C(C)(C)C5CC[C@]43C)[C@H]12 (some centres undefined),"activity change, negative = viability loss",[1],-7.26% [at 9.23 µM]
same,"activity change, negative = cell killing",[2],-8.94% [at 9.23 µM]
O=c1c2ccccc2nc2n1CCC2O (centres undefined),Potency,[1],inactive
same,Potency,[2],inactive
